This note sets out measurements from PubChem BioAssay (NCI).

Among the test systems are NCI-H23 lung; NCI-H226 lung; NCI-H322M lung; HOP-62 NSCLC; NCI-H460 lung; 786-0 renal; MDA-MB-231 breast; SF-268 CNS; SF-539 CNS; M14 melanoma; U251 CNS; PC-3 prostate; UACC-62 melanoma; SK-MEL-28 melanoma; UO-31 renal; OVCAR-3 ovarian; SW-620 colon; MCF7 breast; HCT-116 colon; KM12 colon.
Test in all cases: NCI-60 one-dose screen, 48 h (100 = growth as untreated, 0 = no growth, -100 = all killed)
What all share (details): 10 µM unless noted

Structures are written as SMILES. About 83,000 compounds went through this panel and 20% of them were active in at least one assay; those are over-represented in the sample as a whole.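 Each cell line was grown in a 96-well plate and treated with one concentration of compound for 48 hours. Values below 10 were considered active.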 Unmarked numbers belong to inactive results. Activity calls are given as the source filed them.

For the compound `Oc1ccc(O)c2c1C1(Cl)C(Cl)=C(Cl)C2(Cl)C1(Cl)Cl`, the growth was 59.3% with NCI-H23 lung; 59% in the assay with NCI-H226 lung; 33.1% with NCI-H322M lung; 47.4% in the assay with HOP-62 NSCLC; 55.3% with NCI-H460 lung; 69.1% with 786-0 renal. The growth was 41.3% in the assay with MDA-MB-231 breast; 44.7% in the assay on SF-268 CNS; 68.2% in the assay with SF-539 CNS; 32.6% with M14 melanoma; 51.6% in the assay with U251 CNS; 42.4% with PC-3 prostate. The growth is 37.1% in the assay with UACC-62 melanoma; 67.9% in the assay with SK-MEL-28 melanoma; 44.2% in the assay with UO-31 renal; 40.4% with OVCAR-3 ovarian; 56.9% in the assay with SW-620 colon; 38.9% in the assay on MCF7 breast. Besides, the results for the growth with HCT-116 colon and in the assay on KM12 colon were 28.4% and 34.6%, respectively.
As for `CC(=O)N(C)C1=Nc2ccc(Cl)cc2C(c2ccccc2)=[N+]([O-])C1`, the growth with NCI-H23 lung is 101%; in the assay with NCI-H226 lung, 105%; with NCI-H322M lung it was 82.6%; in the assay with HOP-62 NSCLC it was 96.3%; in the assay with NCI-H460 lung, 111%; in the assay on 786-0 renal, 110%. Besides, the growth is 109% in the assay on MDA-MB-231 breast; 105% in the assay with SF-268 CNS; 104% in the assay on SF-539 CNS; 114% in the assay on M14 melanoma; 111% in the assay on U251 CNS; 91% with PC-3 prostate. Besides, the growth is 93.7% in the assay on UACC-62 melanoma; 124% in the assay with SK-MEL-28 melanoma; 80.7% in the assay on UO-31 renal; 117% with OVCAR-3 ovarian; 107% in the assay with SW-620 colon; 104% in the assay on MCF7 breast. Also, the growth in the assay with HCT-116 colon was 99.3%; in the assay on KM12 colon, 107%.
As to `O1[As]2O[As]3O[As]1O[As](O2)O3`, the growth in the assay with NCI-H23 lung is 6.46% (active); in the assay on NCI-H226 lung, 0.918% (active); with NCI-H322M lung, 38.2%; in the assay on HOP-62 NSCLC, -41.6% (active); with NCI-H460 lung, 3.94% (active); in the assay on 786-0 renal it was 10.7%. Also, the growth in the assay with MDA-MB-231 breast was -22.8% (active); with SF-268 CNS it was 5.42% (active); in the assay on SF-539 CNS, -4.27% (active); in the assay on M14 melanoma it was -24.2% (active); in the assay on U251 CNS, -69.2% (active); in the assay with PC-3 prostate it was 10.7%. Moreover, the growth was -53.3% (active) in the assay with UACC-62 melanoma; -17.6% (active) with SK-MEL-28 melanoma; -7% (active) in the assay on UO-31 renal; -35.3% (active) with OVCAR-3 ovarian; 4.74% (active) in the assay on SW-620 colon; 6.19% (active) in the assay with MCF7 breast. Further, the results for the growth with HCT-116 colon and in the assay with KM12 colon were -10.3% (active) and 39%, respectively.
With `COc1ccc(C(c2ccc(OC)cc2)C(Cl)(Cl)Cl)cc1`, the growth in the assay on NCI-H23 lung is 81.9%; in the assay with NCI-H226 lung it was 96.9%; in the assay on NCI-H322M lung, 106%; with HOP-62 NSCLC, 83.1%; in the assay with NCI-H460 lung, 91.8%; in the assay with 786-0 renal it was 74.4%. Also, the growth with MDA-MB-231 breast is 93%; with SF-268 CNS it was 88.6%; in the assay with SF-539 CNS, 79.5%; in the assay on M14 melanoma, 84.5%; with U251 CNS, 90.4%; in the assay with PC-3 prostate it was 68.7%. Besides, the growth was 84.7% in the assay on UACC-62 melanoma; 103% with SK-MEL-28 melanoma; 53.4% in the assay with UO-31 renal; 89.4% in the assay on SW-620 colon; 92.6% with MCF7 breast; 61.8% with HCT-116 colon. Further, in the assay with KM12 colon, the growth is 83.8%.
For the compound `COC(=O)C[Se]C(=O)c1ccccc1OC(C)=O`, the growth with NCI-H23 lung is 76.2%; in the assay with NCI-H226 lung, 56.3%; with NCI-H322M lung it was 77.5%; with HOP-62 NSCLC it was 32.7%; with NCI-H460 lung, 76.5%; with 786-0 renal, 89.8%. For the same compound, the growth is 71.3% with MDA-MB-231 breast; 72.3% in the assay with SF-268 CNS; 75.1% with SF-539 CNS; 49.3% in the assay on M14 melanoma; 66.3% in the assay with U251 CNS; 77.7% in the assay with PC-3 prostate. For the same compound, the growth in the assay on UACC-62 melanoma is 77.8%; with SK-MEL-28 melanoma it was 84.1%; in the assay with UO-31 renal, 35.7%; in the assay with OVCAR-3 ovarian it was 84.5%; with SW-620 colon, 97.8%; in the assay on MCF7 breast, 65.5%. The growth with HCT-116 colon is 10.9%; in the assay on KM12 colon, 22.1%.
Regarding `[Cl][Hg][n]1cnc2c(Cl)c(Cl)c(Cl)cc21`, the growth in the assay with NCI-H23 lung is 101%; in the assay with NCI-H226 lung, 119%; in the assay with NCI-H322M lung, 93.4%; in the assay with HOP-62 NSCLC, 109%; in the assay on NCI-H460 lung, 98.1%; in the assay on 786-0 renal, 112%. Further, the growth with MDA-MB-231 breast was 108%; in the assay on SF-268 CNS it was 88%; in the assay with SF-539 CNS it was 101%; in the assay on M14 melanoma it was 94.5%; with U251 CNS it was 78.2%; in the assay with PC-3 prostate, 88.7%. In addition, the growth in the assay on UACC-62 melanoma was 86.5%; with SK-MEL-28 melanoma, 107%; in the assay on UO-31 renal, 86.4%; in the assay on OVCAR-3 ovarian it was 94.5%; with SW-620 colon, 114%; in the assay on MCF7 breast, 78.3%. For the same compound, the growth in the assay with HCT-116 colon was 103%; in the assay on KM12 colon it was 97.8%.
Take `O=C(O)c1[nH]c(=O)[nH]c(=O)c1F`: the growth in the assay on NCI-H23 lung is 93%; in the assay on NCI-H226 lung, 86.2%; in the assay with NCI-H322M lung, 92.5%; in the assay on HOP-62 NSCLC it was 124%; in the assay with NCI-H460 lung it was 47.9%; in the assay with 786-0 renal, 105%. The growth is 108% in the assay on MDA-MB-231 breast; 86.7% in the assay with SF-268 CNS; 82.5% with SF-539 CNS; 86.6% in the assay with M14 melanoma; 87.2% with U251 CNS; 95.6% with PC-3 prostate. Further, the growth was 79.6% in the assay with UACC-62 melanoma; 94.7% in the assay on SK-MEL-28 melanoma; 65.9% with UO-31 renal; 106% in the assay on OVCAR-3 ovarian; 72.7% in the assay on SW-620 colon; 109% in the assay on MCF7 breast. For the same compound, the growth in the assay with HCT-116 colon is 79.3%; with KM12 colon, 69.3%.
Turning to `OC1(c2ccccc2F)c2ccccc2C2=NCCN21` (centres undefined), the growth is 86.7% with NCI-H23 lung; 84.8% in the assay on NCI-H226 lung; 97.2% with NCI-H322M lung; 84.9% with HOP-62 NSCLC; 118% with NCI-H460 lung; 96.6% in the assay on 786-0 renal. Also, the growth in the assay with MDA-MB-231 breast was 109%; in the assay on SF-268 CNS, 116%; in the assay with SF-539 CNS it was 100%; in the assay on M14 melanoma, 107%; in the assay with U251 CNS it was 104%; with PC-3 prostate it was 95.6%. For the same compound, the growth is 96% in the assay on UACC-62 melanoma; 109% in the assay with SK-MEL-28 melanoma; 84.2% with UO-31 renal; 87.9% in the assay on OVCAR-3 ovarian; 96.8% in the assay with SW-620 colon; 103% with MCF7 breast. For the same compound, the growth with HCT-116 colon is 93.3%; in the assay with KM12 colon it was 105%.
